This is a sample that favours compounds with a hit; in the whole collection about 5.5% have one here.
Giardia killer – Giardia lamblia killing; Giardia lamblia trophozoite viability; activity change, % at 7.66 µM, hits read low; actives 0.15% (n = 340,000); AID 540267; in the data active = activity change below about -80%; inconclusive = between about -30% and that limit;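 note: parasites exposed to compound for two days anaerobically before the ATP read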
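Media and compound were dispensed first, then trophozoites at 100 cells/well; plates sat 48 hrs at 37 deg C without oxygen before ATP luminescence reagent was added and read after 15-30 min at room temperature.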
ELG1 DNA repair – blocks ELG1-dependent DNA repair in HEK293T cells. HEK293T ELG1-luciferase reporter, luminescence, 16 h; DNA damage induced by 5-fluorouridine. Potency, µM (top dose mostly 46.1 µM), without a hit: top-dose activity change, negative = inhibition, most hits filed as inhibitors. actives 2.3% (n = 330,000). AID 504467; note: potency is the fitted concentration of half-maximal effect; nearly all actives have a fitted effect of over 55% in size
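In this reporter screen, reduction of luminescence relative to DMSO vehicle indicated activity. Compounds and 5-fluorouridine were added together to 2,000 cells per well, incubated for 16 hr at 37 °C, then developed with ONE-Glo.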
FBPA coupling cs – coupling enzyme interference in Giardia aldolase counter-screen | actives 0.67% (n = 290,000) | activity change, negative = inhibition, % at 58.2 µM, hits read low | coupling enzyme system counterscreen, AmpLite Red fluorescence; in the data active = activity change below about -30%
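Activity here indicates interference with the coupling reaction, not aldolase inhibition. Compounds at 57.5 uM final met coupling enzymes for 10 min at RT; substrate and AmpLite Red detection followed, with a 525/598 nm fluorescence read after 20 min.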
Sfp PPTase inh – Sfp phosphopantetheinyl transferase inhibition; Biochemical Sfp PPTase activity, qHTS; actives 3.5% (n = 310,000); Q9F4F7; AID 1490; Potency, µM, for inactives: largest response in the series, negative = inhibition, most hits filed as inhibitors;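 note: the enzyme is Sfp with the accession as filed and its product quenches rhodamine fluorescence; potency is the fitted concentration of half-maximal effect; 0% = enzyme reaction without inhibitor and -100% = no enzyme wells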
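Step 1, compound plus 15 nM Sfp-PPTase, 15 min, room temperature. Step 2, add rhodamine-CoA (5 uM) and BHQ-2-YbbR (12.5 uM). Step 3, read 525/598 nm fluorescence at 0 and 30 min.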
Numbers without * were called inactive. Unless noted, calls come from the whole dose curve; as a rule, active = well fitted curve in the direction sought with a large enough effect; inconclusive = small, poorly fitted or top-dose-only effect, or another doubt; inactive = no such curve, though single readings can be large; an effect the other way counts as inactive or inconclusive. Unless noted, % is set by controls: 0 for no effect and ±100 for the full control effect.

Screening COC(=O)CSC1=C(C#N)C(c2ccc(C(C)C)cc2)CC(=O)N1 (configuration not stated) returned Giardia killer -7.5, ELG1 DNA repair -1.8%, FBPA coupling cs 0.1 and Sfp PPTase inh 0.2%.
COc1cc(OC)cc(C(=O)/C=C2\Sc3ccccc3N2C)c1 was read as Giardia killer -10.0, ELG1 DNA repair inconclusive, FBPA coupling cs -10.4 and Sfp PPTase inh 50.1µM*.
N#C/C(C(N)=O)=c1/ccc2c(c1)N1C3=C(CCCC3)CC3CCCCC31N=2 (configuration not stated) was read as Giardia killer 0.7, ELG1 DNA repair 20.6µM*, FBPA coupling cs -11.0 and Sfp PPTase inh inconclusive.
For COc1ccc(/C=C2\C(=O)ON=C2c2ccccc2)cc1OC the results were Giardia killer -11.9, ELG1 DNA repair 25.8%, FBPA coupling cs -2.7 and Sfp PPTase inh 22.4µM*.
`CSCCC(NC(=O)c1ccccc1Cl)C(=O)NC1CCN(Cc2ccccc2)CC1` (configuration not stated) gave Giardia killer -3.0, ELG1 DNA repair 5.6% and Sfp PPTase inh 1.5%.
Screening CC(=O)Oc1cc(-c2coc3cc(OC(C)=O)c(OC(C)=O)c(OC(C)=O)c3c2=O)cc(OC(C)=O)c1OC(C)=O returned FBPA coupling cs -51.2* and Sfp PPTase inh -90.8%.
C#CCOCCOCCOCCNc1nc(N2CCN(C(=O)CCCCCCCCCCNC(=O)[C@H](CCCCN)n3cc(C[C@@H](C)CC)nn3)CC2)nc(N2CCN(C(=O)CCCCCCCCCCNC(=O)[C@@H]([C@H](C)O)n3cc(C)nn3)CC2)n1 was read as Giardia killer -19.6 and ELG1 DNA repair inconclusive.
Screening O=C(NNc1nc2cc3c(cc2s1)OCO3)c1cccc(F)c1 returned Giardia killer 9.1, ELG1 DNA repair inconclusive, FBPA coupling cs 0.2 and Sfp PPTase inh 28.2µM*.
Screening CC1CN(C2CCN(S(=O)(=O)c3ccc(F)cc3)CC2)CC(C)O1 (configuration not stated) returned Giardia killer 26.1, ELG1 DNA repair -9.0%, FBPA coupling cs 3.0 and Sfp PPTase inh -4.8%.
`NC(=O)c1cc([N+](=O)[O-])ccc1NCc1ccc(N)cc1` gave Giardia killer 0.8 and ELG1 DNA repair -21.0%.
For COc1cc(-c2ncc3ccccn23)cc(OC)c1OC the results were Giardia killer 5.7, ELG1 DNA repair -13.4%, FBPA coupling cs -0.4 and Sfp PPTase inh 50.1µM*.
For Cc1c(C(=O)N2CCN(C)CC2)oc2ccc(S(=O)(=O)N3CCOCC3)cc12 the results were Giardia killer -7.4, ELG1 DNA repair -15.6%, FBPA coupling cs -2.1 and Sfp PPTase inh 8.6%.
`C/C(=N\Nc1nncc2ccccc12)c1ccc(OCC(=O)N(C)C)cc1` gave Giardia killer -0.2, ELG1 DNA repair inconclusive, FBPA coupling cs 1.2 and Sfp PPTase inh 50.1µM*.
`CCn1c2ccccc2c2nnc(SCc3ccc(C(=O)OC)o3)nc21` gave Giardia killer 2.5, ELG1 DNA repair inconclusive, FBPA coupling cs -2.9 and Sfp PPTase inh 31.6µM*.
`O=[N+]([O-])c1cccc2c(Cl)ccnc12` gave Giardia killer 4.7, ELG1 DNA repair -0.2%, FBPA coupling cs -9.4 and Sfp PPTase inh 79.4µM*.
`CN(C)CCCN(C(=O)c1ccc2ccccc2c1)c1nc2cc3c(cc2s1)OCO3` gave Giardia killer 5.6, ELG1 DNA repair -0.7%, FBPA coupling cs -1.8 and Sfp PPTase inh -4.9%.
For COc1ccc(C(=O)c2ccc(OC)c(OC)c2)cc1OC the results were Giardia killer -3.0, ELG1 DNA repair 18.3%, FBPA coupling cs -1.3 and Sfp PPTase inh 16.0%.
For Cc1ccc(-c2csc(N3CCN(c4cc5c(cc4Cl)nc(C(C)N)n5CCCO)CC3)n2)cc1 (configuration not stated) the results were Giardia killer 3.1, ELG1 DNA repair 19.7%, FBPA coupling cs 0.4 and Sfp PPTase inh -4.9%.
Screening Cc1ccc(-c2ccccc2NC(=O)C2C3C=CC(C3)C2C(=O)O)o1 (configuration not stated) returned Giardia killer -8.7, ELG1 DNA repair 6.0%, FBPA coupling cs -20.4 and Sfp PPTase inh 25.1µM*.
For COC(C(=O)Nc1ccnn1C1CCN(C(=O)c2ccc(C=O)cc2)CC1)c1ccccc1 (configuration not stated) the results were Giardia killer 11.5, ELG1 DNA repair inconclusive, FBPA coupling cs -1.9 and Sfp PPTase inh 13.4%.
Screening CC(=O)Nc1ccc(NC(=O)CSc2nnc(-c3cccs3)n2N)cc1 returned Giardia killer -1.4 and ELG1 DNA repair 19.4%.
